Measured values: the supplement of paper PMC8728848
Many of the other results were omitted from the sample, so the strongest signals are more common in it than they were.

Columns and labels:
Assay in all cases: glycan array binding signal (z-score within array); higher = stronger binding
Details in all cases: glycan notation: IUPAC condensed, linker removed
GalNAc(b1-3)GalNAc = biological target: GalNAc(b1-3)GalNAc
Procedure, shortened: (§1)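 Glycan array binding is given as a within-array Z-score, which can be read as non-binding when negative. The arrays, 3228 of them, came from the Consortium for Functional Glycomics database and were retained only where the protein sequence was available. Z-scores were averaged across arrays of the same protein sequence at different concentrations or buffers and across linkers.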

GalNAc(b1-3)GlcNAc = biological target: GalNAc(b1-3)GlcNAc
Procedure, shortened: as §1

[1] = biological target: GalNAc(b1-4)GlcNAc(b1-2)Man(a1-3)[GalNAc(b1-4)GlcNAc(b1-2)Man(a1-6)]Man(b1-4)GlcNAc(b1-4)GlcNAc
Procedure, shortened: as §1

GlcA(b1-3)GlcNAc = biological target: GlcA(b1-3)GlcNAc
Procedure, shortened: as §1

[2] = biological target: GlcNAc(b1-2)[GlcNAc(b1-4)]Man(a1-3)[GlcNAc(b1-4)][GlcNAc(b1-2)Man(a1-6)]Man(b1-4)GlcNAc(b1-4)GlcNAc
Procedure, shortened: as §1

[3] = biological target: GlcNAc(b1-3)Gal(b1-4)GlcNAc(b1-3)Gal(b1-4)GlcNAc(b1-3)Gal(b1-4)GlcNAc(b1-3)Gal(b1-4)GlcNAc(b1-2)Man(a1-3)[GlcNAc(b1-3)Gal(b1-4)GlcNAc(b1-3)Gal(b1-4)GlcNAc(b1-3)Gal(b1-4)GlcNAc(b1-3)Gal(b1-4)GlcNAc(b1-2)Man(a1-6)]Man(b1-4)GlcNAc(b1-4)[Fuc(a1-6)]GlcNAc
Procedure, shortened: as §1

Kdn(a2-6)Gal(b1-4)GlcNAc = biological target: Kdn(a2-6)Gal(b1-4)GlcNAc
Procedure, shortened: as §1

[4] = biological target: Man(a1-2)Man(a1-3)[Man(a1-2)Man(a1-6)]Man
Procedure, shortened: as §1

[5] = biological target: Man(a1-2)Man(a1-6)[Man(a1-3)]Man(a1-6)[Man(a1-2)Man(a1-2)Man(a1-3)]Man(b1-4)GlcNAc(b1-4)GlcNAc
Procedure, shortened: as §1

[6] = biological target: Neu5Ac(a2-3)Gal(b1-3)GalNAc(b1-3)Gal(a1-4)Gal(b1-4)Glc
Procedure, shortened: as §1

[7] = biological target: Neu5Ac(a2-3)Gal(b1-4)GlcNAc(b1-2)Man
Procedure, shortened: as §1

[8] = biological target: Neu5Ac(a2-3)Gal(b1-4)GlcNAc(b1-3)Gal(b1-4)GlcNAc(b1-3)[Neu5Ac(a2-3)Gal(b1-4)GlcNAc(b1-3)Gal(b1-4)GlcNAc(b1-6)]GalNAc
Procedure, shortened: as §1

[9] = biological target: Neu5Ac(a2-3)Gal(b1-4)GlcNAc(b1-3)Gal(b1-4)GlcNAc(b1-6)[Gal(b1-3)]GalNAc
Procedure, shortened: as §1

[10] = biological target: Neu5Ac(a2-3)Gal(b1-4)GlcNAc6S
Procedure, shortened: as §1

[11] = biological target: Neu5Ac(a2-3)Gal6S(b1-4)GlcNAc
Procedure, shortened: as §1

Neu5Ac(a2-3)GalNAc = biological target: Neu5Ac(a2-3)GalNAc
Procedure, shortened: as §1

[12] = biological target: Neu5Ac(a2-6)Gal(b1-3)GlcNAc(b1-3)[Gal(b1-4)GlcNAc(b1-6)]Gal(b1-4)Glc
Procedure, shortened: as §1

[13] = biological target: Neu5Ac(a2-6)Gal(b1-4)GlcNAc(b1-2)[Neu5Ac(a2-6)Gal(b1-4)GlcNAc(b1-4)]Man(a1-3)[GlcNAc(b1-4)][Neu5Ac(a2-6)Gal(b1-4)GlcNAc(b1-4)Man(a1-6)]Man(b1-4)GlcNAc(b1-4)GlcNAc
Procedure, shortened: as §1

[14] = biological target: Neu5Ac(a2-6)Gal(b1-4)GlcNAc(b1-2)[Neu5Ac(a2-6)Gal(b1-4)GlcNAc(b1-6)]Man(a1-6)[Neu5Ac(a2-6)Gal(b1-4)GlcNAc(b1-2)Man(a1-3)][GlcNAc(b1-4)]Man(b1-4)GlcNAc(b1-4)GlcNAc
Procedure, shortened: as §1

[15] = biological target: Neu5Ac(a2-6)Gal(b1-4)GlcNAc(b1-3)Gal(b1-3)GlcNAc
Procedure, shortened: as §1

[16] = biological target: Neu5Ac(a2-8)Neu5Ac(a2-3)Gal(b1-3)GalNAc(b1-4)[Neu5Ac(a2-8)Neu5Ac(a2-3)]Gal(b1-4)Glc
Procedure, shortened: as §1

[17] = biological target: Neu5Gc(a2-3)Gal(b1-3)[Fuc(a1-4)]GlcNAc
Procedure, shortened: as §1

B1: AntigenI/IIA3VP1 (Streptococcus mutans), C9E3B4 (protein)
chain: AANEADYQAKLTAYQTELARVQKANADAKAAYEAAVAANNAANAALTAENTAIKKRNADAKADYEAKLAKYQADLAKYQKDLADYPVKLKAYEDEQASIKAALAELEKHKNEDGNLTEPSAQNLVYDLEPNANLSLTTDGKFLKASAVDDAFSKSTSKAKYDQKILQLDDLDITNLEQSNDVASSMELYGNFGDKAGWSTTVSNNSQVKWGSVLLERGQSATATYTNLQNSYYNGKKISKIVYKYTVDPKSKFQGQKVWLGIFTDPTLGVFASAYTGQVEKNTSIFIKNEFTFYDEDGKPINFDNALLSVASLNREHNSIEMAKDYSGKFVKISGSSIGEKNGMIYATDTLNFKQGEGGSRWTMYKNSQAGSGWDSSDAPNSWYGAGAIKMSGPNNYVTVGATSATNVMPVSDMPVVPGKDNTDGKKPNIWYSLNGKIRAVNVPKVTKEKPTPPVKPTAPTKPTYETEKPLKPAPVAPNYEKEPTPPTRLEHHHHHH
GalNAc(b1-3)GalNAc
  glycan array binding signal (z-score): 1.37
GalNAc(b1-3)GlcNAc
  glycan array binding signal (z-score): -0.475
[1]
  glycan array binding signal (z-score): -0.868
GlcA(b1-3)GlcNAc
  glycan array binding signal (z-score): -0.575
[2]
  glycan array binding signal (z-score): -1.35
[3]
  glycan array binding signal (z-score): 3.23
Kdn(a2-6)Gal(b1-4)GlcNAc
  glycan array binding signal (z-score): -1.05
[4]
  glycan array binding signal (z-score): -0.805
[5]
  glycan array binding signal (z-score): 0.975
[6]
  glycan array binding signal (z-score): 0.492
[7]
  glycan array binding signal (z-score): 0.921
[8]
  glycan array binding signal (z-score): 0.324
[9]
  glycan array binding signal (z-score): -0.29
[10]
  glycan array binding signal (z-score): -0.627
[11]
  glycan array binding signal (z-score): -0.68
Neu5Ac(a2-3)GalNAc
  glycan array binding signal (z-score): -1.05
[12]
  glycan array binding signal (z-score): 0.439
[13]
  glycan array binding signal (z-score): 1.05
[14]
  glycan array binding signal (z-score): 0.993
[15]
  glycan array binding signal (z-score): -1.1
[16]
  glycan array binding signal (z-score): -0.035
[17]
  glycan array binding signal (z-score): -0.885
